{"source": "the supplement of paper PMC10338343", "note": "± gives the standard deviation.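 Further: 1 nM active piRISC with 0.1 nM target library at 33 °C single turnover.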"}
{"tested_on": "MILI (PIWIL2) piRISC loaded with piRNA #1 (26 nt)", "experiment": "pre-steady-state target cleavage rate (min^-1); guide: piRNA #1 5'p-UGAGGUAGUAGGUUGUAUAGUAUCCA; MIWI and MILI are mouse PIWI proteins and EfPiwi is from a freshwater sponge; tags in brackets are library labels; higher = faster piRNA-guided slicing of the target", "conditions": "auxiliary factor: 500 nM mouse GTSF1", "outline": "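For Cleave-'n-Seq, a transcribed, DNA-blocked target RNA library […] met 1 nM active affinity-purified piRISC with one synthetic guide at 33 °C for 0–8 or 0–960 min in HEPES–potassium acetate buffer, with or without 500 nM GTSF1 partner protein. Uncleaved targets were sequenced and normalised to depth and weakly complementary targets, with three trials pooled and k3 capped at 0.0001 min^-1. A burst-and-steady-state fit supplied the pre-steady-state cleavage rate.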"}
{"sequence": "GGAGACCUAUGUAUACAAGCUACUUCCUCA", "pre-steady-state target cleavage rate": "0.101 ± 0.013"}
{"sequence": "GGAGACCUAUCAAUACAACCUACUUCCUCA", "pre-steady-state target cleavage rate": "0.0355 ± 0.0087"}
{"sequence": "GGAGACCUUACUAUACAUCCUUCUACCUCA", "pre-steady-state target cleavage rate": "0.0405 ± 0.0086"}
{"sequence": "GGAGACCUAACUAUUCAACCUACUUCCUCA", "pre-steady-state target cleavage rate": "0.0529 ± 0.018"}
{"sequence": "GGAGACCUAUCUAUACAAGGUACUACCUCA", "pre-steady-state target cleavage rate": "0.0563 ± 0.0083"}
{"sequence": "GGAGAGGAUACUAUACAUGGUACUACCUCA", "pre-steady-state target cleavage rate": "0.00387 ± 0.0028"}
{"sequence": "GGAGACCUAACUAAACAACGUACUACCUCA", "pre-steady-state target cleavage rate": "0.00971 ± 0.005"}
{"sequence": "GGAGACCUAUCUAUACAACGAACUACCUCA", "pre-steady-state target cleavage rate": "0.00423 ± 0.0023"}
{"sequence": "GGAGACCUAUCUAUACAACCUACUACCACA", "pre-steady-state target cleavage rate": "0.136 ± 0.019"}
{"sequence": "GGAGACCUAUGAUAUCAACCUACGUACCUCA", "pre-steady-state target cleavage rate": "0.00296 ± 0.0024"}
{"sequence": "GGAGACCAUAGUAUACAACCAACUACCUCA", "pre-steady-state target cleavage rate": "0.00718 ± 0.0021"}
{"sequence": "GGAGACCUAUGAUUACAACCUAGCUACCUCA", "pre-steady-state target cleavage rate": "0.00386 ± 0.0032"}
{"sequence": "GGAGACCAUACUAUACAACGAUCUACCUCA", "pre-steady-state target cleavage rate": "< 0.0001"}
{"sequence": "GGAGAGGAUUCUAUACAACCUACUUCCUCA", "pre-steady-state target cleavage rate": "0.00504 ± 0.0027"}
{"sequence": "GGAGACCAUACUCUACAACCUACUACCUCA", "pre-steady-state target cleavage rate": "0.161 ± 0.018"}
{"sequence": "GGAGACCUUACUAUACAACCUACUACUCUCA", "pre-steady-state target cleavage rate": "0.242 ± 0.025"}
{"sequence": "GGAGACCUAUCUAUUCUACCUACUACCUCA", "pre-steady-state target cleavage rate": "0.0569 ± 0.0086"}
{"sequence": "GGAGUGGAUACUAUACAACCAAGUACCUCA", "pre-steady-state target cleavage rate": "0.00277 ± 0.0018"}
{"sequence": "GGAGACCUAUGUAUACAUGGAUGAUGGAGA [g14:g19:cont:t1A]", "pre-steady-state target cleavage rate": "< 0.0001"}
{"sequence": "GGAGACCUAACUAUACAACCUACUACACUCA", "pre-steady-state target cleavage rate": "0.168 ± 0.028"}
{"sequence": "GGAGACCUAUGAAUAACAACCUACUACCUCA", "pre-steady-state target cleavage rate": "0.00368 ± 0.0026"}
{"sequence": "GGAGACCUAUCUAUACAUCGUACUACCUCA", "pre-steady-state target cleavage rate": "0.014 ± 0.0026"}
{"sequence": "GGAGACCUAUGAUAUGUACCUUCUACGUCA", "pre-steady-state target cleavage rate": "< 0.0001"}
{"sequence": "GGAGACCUUAAUAUACAACCUACUACCUCA", "pre-steady-state target cleavage rate": "0.0318 ± 0.0064"}
